The values below come from PubChem BioAssay (NCI).

Compounds without any hit were thinned out: in the full panel of roughly 83,000, 20% have a hit.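 Plates (96-well) were seeded with cells, treated with compound at one concentration, and incubated for 48 hours before percent growth was determined.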 A number with no mark means an inactive call. Activity calls are given as the source filed them. Rule for the calls: active = growth percent below 10; inactive = the rest.

Assay in all cases: NCI-60 one-dose screen, 48 h (100 = growth as untreated, 0 = no growth, -100 = all killed)
Assay [1] relates to HCT-15 colon. As to conditions: 10 µM unless noted.
Assay [2] relates to HT29 colon. As to conditions: 10 µM unless noted.
Assay [3] has as its system SNB-75 CNS. Conditions: 10 µM unless noted.
Assay [4] relates to SNB-19 CNS. Conditions: 10 µM unless noted.
Assay [5] concerns U251 CNS. As to conditions: 10 µM unless noted.
Assay [6] deals with PC-3 prostate. Conditions: 10 µM unless noted.
Assay [7] has as its system SK-MEL-5 melanoma. Conditions: 10 µM unless noted.
For assay [8], the system named is UACC-62 melanoma. As to conditions: 10 µM unless noted.
The subject of assay [9] is LOX IMVI melanoma. Conditions: 10 µM unless noted.
Assay [10] deals with SK-MEL-28 melanoma. Conditions: 10 µM unless noted.
Assay [11] deals with EKVX NSCLC. As to conditions: 10 µM.
The subject of assay [12] is SN12C renal. Conditions: 10 µM unless noted.
Assay [13] relates to UO-31 renal. As to conditions: 10 µM unless noted.
The test system of assay [14] is TK-10 renal. As to conditions: 10 µM unless noted.
Assay [15] concerns ACHN renal. As to conditions: 10 µM unless noted.
The test system of assay [16] is CAKI-1 renal. As to conditions: 10 µM unless noted.
In assay [17] the test system is A498 renal. As to conditions: 10 µM unless noted.
Assay [18] has as its system CCRF-CEM leukemia. Conditions: 10 µM.
The subject of assay [19] is MOLT-4 leukemia. Conditions: 10 µM unless noted.
Assay [20] relates to SK-MEL-2 melanoma. Conditions: 10 µM unless noted.

For `CN1CCN(Cc2ccc(NC(=O)c3cncc(C#Cc4c(N)ncc5ccc(F)cc45)c3)cc2C(F)(F)F)CC1`, the growth is 25.9% in assay [1]; -60.1% (active) in assay [2]; 15.5% in assay [3]; 74.3% in assay [4]; 43.3% in assay [5]; 43.7% in assay [6]. Moreover, the growth was -93.1% (active) in assay [7]; 22.8% in [8]; -8.63% (active) in [9]; -84.9% (active) in assay [10]; 50.7% in assay [11]; 36.4% in assay [12]. In addition, the growth in [13] was -78.9% (active); in [14] it was 11.5%; in [15] it was -93.6% (active); in assay [16] it was 25.2%; in [17], 15%; in assay [18], 0.436% (active). Besides, the growth in [19] is 9.77% (active).
With `COc1cccc(NC(=O)NCCNc2nccc(-c3c(-c4ccc(F)cc4)nc4sccn34)n2)c1`, the growth in assay [1] is 56.4%; in assay [2], 39.8%; in assay [3], 48.3%; in assay [4] it was 86.3%; in assay [5], 77.6%; in assay [6] it was 89.9%. For the same compound, the growth in assay [7] is 61.6%; in assay [8] it was 68.2%; in [9], 72.6%; in [10], 92.2%; in assay [11], 98.6%; in assay [12], 72.8%. Besides, the growth is 52.4% in assay [13]; 76.2% in assay [14]; 44.9% in assay [15]; 93.4% in [16]; 67.5% in assay [18]; 77.8% in assay [19].
For the compound `O=C1OC(c2ccc(-c3ccccc3)cc2)=C/C1=C/c1c2ccccc2cc2ccccc12`, the growth in assay [1] is 74.8%; in [2], 103%; in assay [3] it was 78.7%; in [4], 94.1%; in assay [5], 98%; in assay [6], 98.5%. Besides, the growth was 104% in [7]; 99.3% in assay [8]; 95.8% in [9]; 87.7% in assay [10]; 65.5% in [11]; 101% in assay [12]. For the same compound, the growth in assay [13] was 92.8%; in assay [14] it was 77.9%; in assay [15], 97.6%; in assay [17] it was 83.7%; in assay [18], 69.9%; in assay [19], 72.6%.
`O=C1Nc2c(c(=O)n(-c3ccccc3)c3ccccc23)C(c2ccc(Cl)cc2)N1` (stereo not drawn): the growth in assay [1] was 90.4%; in assay [2], 106%; in assay [3] it was 80.7%; in assay [4] it was 60.4%; in assay [5], 85.9%; in assay [6], 105%. For the same compound, the growth in [7] is 80.4%; in assay [8] it was 62.8%; in assay [9] it was 36.4%; in assay [10], 90.9%; in assay [11], 86.8%; in [12] it was 76.3%. Moreover, the growth in assay [13] was 80.5%; in [14], 54.8%; in [15] it was 102%; in assay [16] it was 101%; in [17] it was 98.1%; in [18], 79.5%. In [19], the growth was 81.9%.
On to `CC(C)CCCCCOC(=O)c1ccccc1SSc1ccccc1C(=O)OCCCCCC(C)C`, for which the growth in assay [1] was 104%; in [2] it was 122%; in assay [3], 87.2%; in assay [4] it was 103%; in [5], 110%; in [6], 88.6%. The growth is 96.2% in [7]; 96.2% in assay [8]; 100% in assay [9]; 114% in assay [10]; 103% in assay [11]; 105% in [12]. The growth was 70.5% in [13]; 136% in assay [14]; 103% in assay [15]; 97.3% in [16]; 100% in assay [17]; 70.9% in assay [18]. In addition, in assay [19], the growth was 72.1%.
Consider `COc1cc([C@@H]2c3cc4c(cc3[C@H](O)[C@H]3COC[C@@H]23)OCO4)cc(OC)c1OC`, for which the growth in assay [1] is 59.1%; in assay [2] it was 79.1%; in assay [3], 58%; in assay [4], 76.9%; in [5] it was 77.4%; in assay [6], 63.8%. The growth was 51% in [7]; 42.7% in assay [8]; 75.7% in [9]; 69.4% in assay [10]; 109% in assay [11]; 90.5% in [12]. In addition, the growth was 53.9% in [13], 94.4% in assay [14], 62.3% in [16] and 76.6% in assay [19].
As for `O=P(OCCCl)(OCCCl)C(O)c1ccccc1Cl` (stereo not drawn), the growth in assay [1] was 99.5%; in [2], 101%; in assay [3], 96.7%; in assay [4], 107%; in assay [5] it was 113%; in assay [6], 103%. The growth is 112% in assay [7]; 106% in [8]; 104% in assay [9]; 113% in [10]; 112% in [20]; 80.2% in [13]. Besides, the growth in [14] is 102%; in assay [15] it was 98.4%; in [16] it was 76.4%; in [17], 121%; in assay [19], 99.8%.
Turning to `CCCCCCCCCCCCCCCCNC(=O)Nc1ccc(C)c(NC(=O)NCCCCCCCCCCCCCCCC)c1`, the growth is 105% in [1]; 104% in assay [2]; 97% in assay [3]; 96.9% in assay [4]; 100% in assay [5]; 84.5% in [6]. Further, the growth in assay [7] is 98.4%; in [8], 95.5%; in [9] it was 109%; in assay [10], 112%; in assay [20], 117%; in [13], 74.3%. The growth in [14] was 112%; in [15], 98.7%; in assay [16], 117%; in assay [17] it was 113%; in assay [19] it was 104%.
